Pol eta inh-1 = inhibitors of human DNA polymerase eta; AID 588591; recombinant Pol eta, fluorescent DNA replication assay; Q9Y253; 390,000 compounds, 1.2% hits; Potency, µM (titrated, usually from 114 µM), without a hit: top-dose activity change, negative = inhibition, hits mostly inhibitors; further: potency means the concentration at half of the fitted maximal effect; on the % scale 0 is the no-effect control and ±100 the full control effect
Target sequence (Q9Y253 whole entry, looked up): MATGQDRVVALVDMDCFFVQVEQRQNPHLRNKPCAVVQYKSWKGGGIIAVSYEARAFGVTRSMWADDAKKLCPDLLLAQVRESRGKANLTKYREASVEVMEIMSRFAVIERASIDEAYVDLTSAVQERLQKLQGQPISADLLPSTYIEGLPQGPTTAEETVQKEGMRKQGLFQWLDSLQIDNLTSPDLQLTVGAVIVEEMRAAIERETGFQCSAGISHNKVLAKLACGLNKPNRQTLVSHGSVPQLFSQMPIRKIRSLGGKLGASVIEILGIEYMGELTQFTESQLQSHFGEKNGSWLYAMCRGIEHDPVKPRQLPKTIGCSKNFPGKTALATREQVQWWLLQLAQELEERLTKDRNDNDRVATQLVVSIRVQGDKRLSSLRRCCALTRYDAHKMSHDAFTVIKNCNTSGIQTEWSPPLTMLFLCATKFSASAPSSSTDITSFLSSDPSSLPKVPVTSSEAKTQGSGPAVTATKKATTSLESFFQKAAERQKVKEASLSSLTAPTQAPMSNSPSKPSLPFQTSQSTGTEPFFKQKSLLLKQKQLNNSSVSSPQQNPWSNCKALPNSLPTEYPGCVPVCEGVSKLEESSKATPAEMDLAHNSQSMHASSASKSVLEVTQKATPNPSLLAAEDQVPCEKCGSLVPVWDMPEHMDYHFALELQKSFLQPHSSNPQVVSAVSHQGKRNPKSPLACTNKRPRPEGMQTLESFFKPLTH
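Pol eta at 10 nM preincubated with compounds 15 min at room temperature; reaction started with fluorescent substrate (50 nM final) and read kinetically at 0 and 10 min.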
Pol iota inh = inhibitors of human DNA polymerase iota. Q9UNA4. Pol iota fluorescent replication assay, 10 min. Potency, µM (titrated, usually from 115 µM), without a hit: at the top dose activity, negative = inhibition, hits mostly inhibitors. 390,000 compounds, 1% hits; further: potency means the concentration at half of the fitted maximal effect
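Pol iota at 10 nM preincubated 15 min with compounds at room temperature; reaction started with fluorescent substrate, 50 nM final. Fluorescence read kinetically at 0 and 10 min; buffer-only wells as negative control.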
Pol beta inh = blocks human DNA polymerase beta activity | 340,000 compounds, 1.3% hits | Potency, µM (top dose mostly 114 µM), inactives show top-dose activity change, negative = inhibition, usual class: inhibitors | Pol beta primer extension/strand displacement, fluorescence kinetic | P06746; further: potency means the concentration at half of the fitted maximal effect; on the % scale 0 is the no-effect control and ±100 the full control effect
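Curves were derived by four-parameter Hill fits of normalized qHTS data. The kinetic fluorescent primer-extension read was taken at 0 and 10 min after 50 nM substrate, following a 15 min room-temperature preincubation of 10 nM enzyme with compounds.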
PI4K2A inh = PI4K2A (human) kinase inhibition. purified PI4K2A, ADP-Glo luminescence, 1 h; active compounds read low. activity change, negative = inhibition, % at 76.9 µM. 420,000 compounds, 0.13% hits. AID 1346378; in the data active means activity change below about -50%; inconclusive means mostly about -30% to -49%;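 further: -100% = wells without enzyme as full effect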
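PI4K2A activity was measured by ADP-Glo luminescence: enzyme (4 ug/mL stock) and phosphatidylinositol (1.2 mM stock) in Tris pH 7.5/MgCl2/EGTA/Triton X-100 buffer were reacted with ATP (300 microM stock) for one hour at ambient temperature.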
PI5P4Ka inh = inhibitors of human PI5P4K alpha. PI5P4Kalpha enzyme, ADP-Glo luminescence, 60 min; active compounds read low. 330,000 compounds, 1.2% hits. max response, %; active means max response of -50% or lower; inconclusive means between -30% and -50%; inactive means -30% or higher; further: value at the top dose of about 77 µM; on the % scale 0 is the no-effect control and ±100 the full control effect
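Enzyme plus substrate dispensed, test compounds pinned in, then ATP (5 microM final) added. After 60 min at RT, ADP-Glo reagent 1 for 45 min and reagent 2 for 30 min preceded luminescence imaging.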
Pol kappa inh-1 = DNA polymerase kappa (human) inhibition. purified Pol kappa, fluorescent DNA synthesis assay, 10 min. 400,000 compounds, 0.53% hits. AID 588579. Q9UBT6. Potency, µM (highest dose often 107 µM), without a hit: at the highest dose activity, negative = inhibition, usual class: inhibitors; further: potency means the concentration at half of the fitted maximal effect; on the % scale 0 is the no-effect control and ±100 the full control effect
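Activity was followed as the change in fluorescence between reads at 0 and 10 min after starting the reaction with 50 nM substrate. Beforehand, 10 nM polymerase had been preincubated with compound for 15 min at room temperature.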
PGK validate = validation of Trypanosoma brucei phosphoglycerate kinase inhibitors. shares compounds with Pol kappa inh-1. Potency, µM (top dose mostly 57.5 µM), for inactives: at the top dose activity change, negative = inhibition, usual class: inhibitors. TbPGK coupled GAPDH assay, Kinase-Glo luminescence. 500 compounds, 79% hits; further: potency means the concentration at half of the fitted maximal effect; on the % scale 0 is the no-effect control and ±100 the full control effect; nearly all actives have a fitted effect of over 65% in size
POLI cherry-pick = Inhibitors of human DNA polymerase iota, confirmation; shares compounds with Pol kappa inh-1; Pol iota primer extension, TAMRA/BHQ fluorescence; Potency, µM, most hits filed as inhibitors; 1,500 compounds, 77% hits; further: potency means the concentration at half of the fitted maximal effect
Pol kappa inh-2 = Pol kappa (human) inhibition, cherry-pick confirmation; Potency, µM, most hits filed as inhibitors; shares compounds with Pol eta inh-1; purified Pol-kappa, fluorescent strand-displacement substrate; 920 compounds, 76% hits; further: potency means the concentration at half of the fitted maximal effect
Pol eta inh-2 = Pol eta (human) inhibition, cherry-pick confirmation; Potency, µM, most hits filed as inhibitors; AID 720502; 2,600 compounds, 64% hits; Pol eta primer extension, TAMRA/BHQ fluorescence, 10 min; shares compounds with Pol eta inh-1; further: potency means the concentration at half of the fitted maximal effect
Numbers without * were called inactive; ? = inconclusive; · = not tested or not shown; ! = a repeat was not active; [ ] = another dose, or the depositor's remark. Sampled rows, rich in hits. Any-hit rate of the full collection: about 2.8%. Unless noted, the call rests on the fitted dose curve; in most records, active means well fitted curve in the direction sought with a large enough effect; inconclusive means small, poorly fitted or top-dose-only effect, or another doubt; inactive means no such curve, though single readings can be large; an effect the other way counts as inactive or inconclusive.

SMILES | Pol eta inh-1 | Pol iota inh | Pol beta inh | PI4K2A inh | PI5P4Ka inh | Pol kappa inh-1 | POLI cherry-pick | Pol kappa inh-2 | Pol eta inh-2 | others
COc1ccccc1C(C)NCC(=O)c1c(C)[nH]c2ccccc12 (stereo not drawn) | · | 20.2% | · | · | · | -18.1% | · | · | ·
COc1cc(/C=N/NC(=O)c2ccc([N+](=O)[O-])cc2Cl)cc(Br)c1O | -16.8% | 13.9% | 2.1% | -5.4 | 8.2 | -3.5% | · | · | ·
COc1ccc(Br)cc1C(=O)O | -13.1% | 9.5% | 2.2% | 0.5 | 8.5 | -2.3% | · | · | ·
Cc1ccc(CNC(=O)c2ccc3c(=O)n4c(-c5ccc(C)cc5)csc4nc3c2)cc1 | -3.0% | 2.3% | 2.1% | 4.8 | 9.6 | -12.3% | · | · | ·
CC[N+](CC)(CC)CCCCOc1ccc2c(c1)C(=O)c1cc(OCCCC[N+](CC)(CC)CC)ccc1-2 | ? | ? | -102.0% | -0.9 | 1.7 | -27.0% | · | · | ?
N#C/C(=C/c1cccn1-c1cccc(C(=O)O)c1)c1ccc(Cl)cc1 | 50.1µM* | 20µM* | 8.91µM* | -0.4 | -19.6 | ? | 75.2* | 75.2* | ?
CC(=O)NC1=NC(=O)/C(=C/c2cc(C)n(-c3cccc(C(=O)O)c3)c2C)S1 | 3.98µM* | 14.1µM* | 6.31µM* | -9.1 | ? | 39.8µM* | 9.47* | 8.44* | 10.7* | PGK validate=6.51µM*
O=C1/C(=C/C=C/c2ccco2)SC(=S)N1NS(=O)(=O)c1ccccc1 | 1.12µM* | 1.78µM* | ? | -19.4 | -80.9* | 4.47µM* | 2.67* | · | 1.69* | PGK validate=4.11µM*
COc1cc2c(cc1OC)C1O[C@](CCCCN3C(=O)c4ccccc4C3=O)(C2)OC2=C1C(=O)CC(C)(C)C2 | · | · | 0.3%[22.9 µM] | · | · | · | · | · | ·
O=C(O)c1cc(-c2ccc(/C=C3\NC(=O)N(c4ccc(Cl)cc4)C3=O)o2)ccc1Cl | 3.55µM* | 10µM* | 6.31µM* | -8.2 | ? | 10µM* | 21.2* | 16.8* | 5.36* | PGK validate=20.6µM*
O=C(O)C(Cc1ccccc1)N1C(=O)/C(=C/c2ccccc2)SC1=S (stereo not drawn) | -20.6% | 2.2% | 1.6% | -2.7 | -0.5 | 2.5% | · | · | ·
Cc1c(Br)c(=O)oc2c(Br)c(O)c(O)cc12 | 3.16µM* | 12.6µM* | 4.47µM* | -2.9 | -62.9* | 22.4µM* | 23.8* | · | 5.36* | PGK validate=6.51µM*
O=C(N=Nc1c(O)[nH]c2ccc([N+](=O)[O-])cc12)c1ccccc1Cl | 39.8µM* | 37.8% | -29.8% | -0.8 | 0.0 | 5.7% | 67* | · | ?
CCC(=O)N(c1ccccc1)C1CCN(C(=O)C(Cc2ccccc2)NC(C)=O)CC1 (stereo not drawn) | · | · | · | 5.3 | · | · | · | · | ·
COc1ccc(OC)c(N2C(=O)[C@@H]3C(c4ccccc4Cl)=NO[C@@H]3C2=O)c1 | 1.26µM* | 3.55µM* | -87.8% | -14.6 | -65.6* | 20µM* | 16.8* | · | 16.9* | PGK validate=5.8µM*
COc1ccc(-c2ccc3c(c2)S(=O)(=O)c2cccc(C(=O)NCc4ccccc4Cl)c2C3=O)cc1OC | ? | 10µM* | · | -7.1 | -2.7 | -1.9% | 16.8* | · | 26.9*
COc1ccc2[nH]c3c(C)c4ccncc4c(C)c3c2c1 | ? | 3.55µM* | 1.26µM* | 2.5 | ? | 50.1µM* | 7.52* | · | ·

Assay outcomes deposited in PubChem by National Center for Advancing Translational Sciences (NCATS).
